Measured values published in PubChem BioAssay (Tox21).
A number with no mark means an inactive call. Entries that show only a call come without a potency. The source made the active and inactive calls. Calls follow the shape of the full dose curve.

These compounds were tested against Gonadotropin-releasing hormone receptor (Homo sapiens) (UniProt P30968) (assay: Human gonadotropin-releasing hormone receptor (GnRHR) small molecule agonists, calcium flux assay in GnRHR-HEK293 cells (AID 1920063; also: nearly all actives have a fitted effect of over 35% in size)). Settings: calcium flux fluorescence, agonist mode; series mostly up to 57.6 µM.
Gonadotropin-releasing hormone receptor (Homo sapiens), sequence (P30968 whole entry, looked up): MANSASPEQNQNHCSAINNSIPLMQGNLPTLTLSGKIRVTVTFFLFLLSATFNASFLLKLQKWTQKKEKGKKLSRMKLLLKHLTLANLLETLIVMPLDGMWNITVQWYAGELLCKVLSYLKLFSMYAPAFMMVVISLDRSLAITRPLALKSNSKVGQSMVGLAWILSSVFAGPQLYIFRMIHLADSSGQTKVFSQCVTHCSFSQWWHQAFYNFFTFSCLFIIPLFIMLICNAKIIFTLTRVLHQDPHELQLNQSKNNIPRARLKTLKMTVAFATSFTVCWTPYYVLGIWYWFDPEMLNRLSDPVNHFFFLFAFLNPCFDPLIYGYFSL
From the text: National Center for Advancing Translational Sciences [NCATS]
Division of Preclinical Innovation [DPI]
U.S. Environmental Protection Agency [EPA]
National Institutes of Environmental Health Sciences [NIEHS]
National Toxicology Program [NTP]
U.S. Food and Drug Administration [FDA]
Gonadotropin-releasing hormone receptor (GnRHR) is a G-protein-coupled receptor (GPCR) and acts (through phospholipase C) to increase intracellular inositol trisphosphate and then release intracellular calcium stores. Cell-based GnRHR-Hek293 calcium influx assay is using HEK293 cells that have been genetically engineered to express the human GnRHR, which activity can be measured by calcium signaling. A compound/drug can activate (agonist) GnRHR that can be monitored by levels of intracellular calcium.
GnRHR-HEK293 cells developed by Codex Corp contain human GnRHR reporter gene, which was stably integrated into HEK 293 cells. The compound activation can be detected by fluorescence intensity via calcium flux assay. This cell line has been used to screen the Tox21 10K compound library to identify GnRHR agonists.
GnRHR-Hek293 cells were dispensed at 1500cells/4uL/well in 1536-well black wall/clear bottom plates using a multidrop dispenser. After the assay plates were incubated at a 37 C/5% CO2 incubator for 18 hours, 4 uL of Calcium Dye Solution was added to each well. The plates were incubated at 37 C for 1 hour. For agonist mode, 23 nL of compounds dissolved in DMSO, positive controls or DMSO only was transferred to the assay plate by a pin tool station. The fluorescence intensity in the plates was measured using FDSS 7000EX kinetic plate reader with a filter set of Ex/Em=480/540 for 3 min at 1 sec intervals. Each test compound was measured at 15 concentrations and in triplicates.
Potency is read from the fitted curve at half-maximal effect.

| Compound | Potency | activity change |
| --- | --- | --- |
| O=C1[C@@H]2[C@H]3CC[C@H](C3)[C@@H]2C(=O)N1CCCCN1CCN(c2ncccn2)CC1 | inactive |  |
| C=CC(C)(CCC=C(C)C)OC(=O)CC(C)C (stereo not given) | inactive |  |
| CCNc1nc(NC(C)CC)nc(OC)n1 (stereo not given) | inactive |  |
| CC1CCCC1 | inactive |  |
| CCCC1C(CC)=CC(CC)=CN1c1ccccc1 (stereo not given) | inactive |  |
| CC1(C)[C@@H](O)CC[C@]2(C)[C@H]3C(=O)C=C4[C@@H]5C[C@@](C)(C(=O)O)CC[C@]5(C)CC[C@@]4(C)[C@]3(C)CC[C@@H]12 | 34.3 µM (active) |  |
| CC(=O)c1c(C)c([N+](=O)[O-])c(C(C)(C)C)c([N+](=O)[O-])c1C | inactive |  |
| Cc1ccc2c(c1)CCCN2 | inactive |  |
| CC(=O)OCC(=O)[C@@]1(O)CC[C@H]2[C@@H]3CCC4=CC(=O)CC[C@]4(C)[C@H]3C(=O)C[C@@]21C | inactive |  |
| CC(C)(C)C1CCC(CC2=C(O)c3ccccc3C(=O)C2=O)CC1 (stereo not given) | inactive |  |
| C=C/C=C/C=C/CCCCC |  | 0.656% [at 11.8 µM, stronger effect = higher value] |
| CC(=O)Oc1ccc(C(=C2CCCCC2)c2ccc(OC(C)=O)cc2)cc1 | inactive |  |
| COc1ccc(N=Nc2cc(C)c(N=Nc3ccc(S(=O)(=O)O)cc3)cc2OC)cc1 | inactive |  |
| NC(N)=NN=C(/C=C/c1ccc([N+](=O)[O-])o1)/C=C/c1ccc([N+](=O)[O-])o1 | inactive |  |
| CCO[C@H](Cc1ccc(OCCc2ccc(OS(C)(=O)=O)cc2)cc1)C(=O)O | inactive |  |
| CC1(C)[C@H](C(=O)O)N2C(=O)C[C@H]2S1(=O)=O | inactive |  |
| O=C1c2c(O)ccc([N+](=O)[O-])c2C(=O)c2c([N+](=O)[O-])ccc(O)c21 | 17.2 µM (active) |  |
| Nc1nc(Cl)nc2c1ncn2[C@H]1C[C@H](O)[C@@H](CO)O1 | inactive |  |
| Cc1oc(-c2ccccc2)nc1CCOc1cccc2c1ccn2CCC(=O)O | inactive |  |
| Cc1ccc(O)c2ncccc12 | inactive |  |

| Compound | Potency | activity change |
| --- | --- | --- |
| O=C1CCCc2c1cc1ccc3cccc4ccc2c1c34 | inactive |  |
| Nc1ccc(C(=O)Nc2ccccc2N)cc1 | inactive |  |
| C[C@H](NC(CCc1ccccc1)C(=O)O)C(=O)N1CCC[C@H]1C(=O)O (stereo not given in full) | inactive |  |
| CCCCOC(=O)CCCCC(=O)OCCCC | inactive |  |
| On1ccccc1=S | inactive |  |
| O=C1OC(=O)c2c(Br)c(Br)c(Br)c(Br)c21 | inactive |  |
| CCCCCCCCCCCCCCCCN(C)C |  | -0.722% [at 5.22 µM, stronger effect = higher value] |
| Cc1c[nH]c(=S)[nH]c1=O | inactive |  |
| CC(=O)C(=O)CC(C)C | inactive |  |
| CCCCCC/C=C\CCCCCCCC(=O)O | inactive |  |
| COc1cc([N+](=O)[O-])ccc1N | inactive |  |
| Oc1cc(Cl)cc(Cl)c1Cl | inactive |  |
| CN1CC(=O)N2[C@H](c3ccc4c(c3)OCO4)c3[nH]c4ccccc4c3C[C@@H]2C1=O | inactive |  |
| CC1(CN2CCC(n3c(=O)[nH]c4ccccc43)CC2)OCc2ccccc2-n2cccc21 (stereo not given) | inactive |  |
| CN(C)c1ccc(N=Nc2ccccc2C(=O)O)cc1 | inactive |  |
| CCC(C)[O-].CCC(C)[O-].CCOC(=O)/C=C(/C)[O-].[Al+3] | inactive |  |
| O=C(CS)OCCOC(=O)CS | inactive |  |
| CC(CSC(=O)c1ccccc1)C(=O)N1C[C@@H](Sc2ccccc2)C[C@H]1C(=O)O (stereo not given in full) |  | -1.85% [at 11.8 µM, stronger effect = higher value] |
| O=C(c1ccc(O)cc1)c1ccc(O)c(O)c1O | inactive |  |
| CNC(=O)C(c1ccccc1)c1ccccc1 | inactive |  |
